Potency and outcome data for 31 molecules are collected here from PubChem BioAssay (NCATS).

The target of assay [1] is N-terminal Xaa-Pro-Lys N-methyltransferase 1 (Homo sapiens) (UniProt Q9BV86). Briefly: qHTS Assay for Inhibitors of N-terminal methyltransferase 1 (NTMT1): LOPAC validation of the NTMT1 SAHH-coupled ThioGlo3 Assay (AID 1347143).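 Also: SAH from peptide methylation measured as thiol fluorescence via SAHH coupling and ThioGlo3; nearly all actives have a fitted effect of over 70% in size.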 Also: potency is read from the fitted curve at half-maximal effect. In outline:
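Inhibition of NTMT1 methylation of peptide SPKRIA is followed by converting SAH with SAHH and labelling the released thiol with ThioGlo3. Plates are read at 340/450nm before and 30 min after reagent addition, both at room temperature.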
(In general: In qHTS, concentration-response curves come from the screen itself.)

The subject of assay [2] is Zika virus NS2B-NS3 protease. Briefly: Primary screen GU AMC qHTS for Zika virus inhibitors (AID 1347154). Also: nearly all actives have a fitted effect of over 70% in size. In a few lines:
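Fluorogenic AMC-substrate cleavage by noncovalent NS2B-NS3 protease complex (25 nM, pH 8.0 Tris buffer with Tween 20) followed for 15 minutes at room temperature (~20% conversion). Percent inhibition from ex340/em450 signal change, fitted by 4-parameter Hill equation.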

A short description of assay [3]: Confirmatory screen GU Rhodamine qHTS for Zika virus inhibitors qHTS (AID 1347157). Also: potency is read from the fitted curve at half-maximal effect; nearly all actives have a fitted effect of over 70% in size. To be noted: purified enzyme assay, Rhodamine110 substrate fluorescence, 15 min. In a few lines:
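In dose–response format, inhibition of unlinked protease (25 nM) was measured with 1.5 microM bis-peptide Rhodamine110 substrate. Aprotinin served as the intraplate control.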

Assay [4] in a line: ZIKV-mCherry secondary qHTS for Zika virus inhibitors (AID 1347158). Also: top concentration of the series differs between compounds. In a few lines: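 After overnight seeding at 37 °C, Vero cells receive compound and then ZIKV-mCherry (MOI 1). Following 48-72 h infection, cells are fixed, counterstained with Hoechst, and imaged; percent infected cells is derived from an mCherry intensity cut-off of 450 RFU.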
Assay [5] is described as follows: Confirmatory screen NINDS Rhodamine qHTS for Zika virus inhibitors (AID 1347161). Also: potency is read from the fitted curve at half-maximal effect; nearly all actives have a fitted effect of over 60% in size. In a few lines:
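Kinetic fluorescence (Ex 480 nm, Em 540 nm) over 15 min with 1.5 microM Rhodamine110 peptide and 25 nM linked protease.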

Assay [6] has as its system Zika virus NS2B-NS3 protease (linked). Briefly: 384 well plate NINDS AMC confirmatory qHTS for Zika virus inhibitors (AID 1347163). Also: potency is read from the fitted curve at half-maximal effect; nearly all actives have a fitted effect of over 50% in size. Particulars: Recombinant NS2B-NS3 protease, Ac-VKTGKR-AMC fluorescence. In a few lines:
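Linked protease 5/30/60 nM final; cpds up to 1 mM final, ~15 min preinc. Substrate Ac-VKTGKR-AMC 30 microM final. RT, dark, 25 min; FI ex 355/em 460; normalized to no-enzyme/no-inhibitor ctrls.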

Assay [7] concerns the target Lysine-specific demethylase 5B (Homo sapiens) (UniProt Q9UGL1). Briefly: Optimization screen for KDM5B Histone Demethylases FDH coupled qHTS against the LOPAC library (AID 1347166). In a few lines: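 KDM5BDeltaAP (200nM final) preincubated 10 min with compound, then 12.5uM H3K4Me3, 25uM a-ketoglutarate, ascorbate, Fe(II), NAD+ and FDH added; 50mM HEPES pH 7.5, 0.01% Tween-20. NADH fluorescence (340/450 nm) change over 30 min, room temperature.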

A short description of assay [8]: Tertiary RLuc qRT-PCR qHTS assay for Zika virus inhibitors (AID 1347169). Also: top concentration of the series differs between compounds; nearly all actives have a fitted effect of over 55% in size. In outline:
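Inhibition of ZIKV-RLuc replication in Vero cells, read as Renilla luminescence 1-1.5 hrs after live-cell substrate addition, following 48-72 hrs infection at MOI 1-2 in presence of compound.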
A general note: Quantitative PCR measures a nucleic acid by following its amplification.

The test system of assay [9] is Zika virus NS2B-NS3 protease (unlinked). Briefly: Optimization of GU AMC qHTS for Zika virus inhibitors: Unlinked NS2B-NS3 protease assay (AID 1347151). Also: nearly all actives have a fitted effect of over 80% in size. Also: potency is read from the fitted curve at half-maximal effect. In a few lines: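 In this qHTS, compounds acted on 25 nM unlinked Zika NS2B–NS3 in pH 8.0 Tris/Tween buffer. Cleavage of an AMC peptide ran 15 min at room temperature, to about 20% conversion.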
The subject of assay [10] is Zika virus NS2B-NS3 protease (unlinked complex). Briefly: Confirmatory screen GU AMC qHTS for Zika virus inhibitors (AID 1347153). Also: nearly all actives have a fitted effect of over 70% in size. In a few lines:
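Noncovalent NS2B hydrophilic domain/NS3 protease complex (25 nM) in 10 mM Tris-HCl pH 8.0, 0.01% Tween 20 was preincubated 15 min at room temperature with compounds. Then 10 µM AMC substrate (Km 18.3 µM) was added; fluorescence was read over 15 min and fitted to a 4-parameter Hill equation.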

Assay [11] has the same test system. Briefly: Primary screen GU Rhodamine qHTS for Zika virus inhibitors: Unlinked NS2B-NS3 protease assay (AID 1347159). Also: nearly all actives have a fitted effect of over 60% in size. In a few lines: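 Noncovalent NS2B hydrophilic domain–NS3 protease domain complex (25 nM) preincubated 15 min at room temperature with compounds (up to 114 microM) in 10 mM Tris-HCl pH 8.0, 0.01% Tween 20; 1.5 microM Rhodamine110 substrate added, fluorescence change over 15 min fitted to Hill equation.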

In assay [12] the test system is Zika virus NS2B-NS3 protease (linked construct). Briefly: Primary screen NINDS Rhodamine qHTS for Zika virus inhibitors (AID 1347160). Also: nearly all actives have a fitted effect of over 55% in size. In a few lines: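 Purified linked NS2B-NS3 protease (NS2B hydrophilic domain joined to NS3 protease by flexible linker), 25 nM in 10 mM Tris-HCl pH 8.0, 0.01% Tween 20. Compounds titrated, 15 min preincubation at room temperature; 1.5 microM Rhodamine110 substrate, FITC fluorescence change over 15 min.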

Assay [13] is described as follows: Vero cells viability qHTS for Zika virus inhibitors (AID 1347167). In a few lines: (§1)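 Compounds were tested in concentration series on cells grown in DMEM containing 4% FBS. After 24 to 48 hours, cellular ATP was measured by luminescence with CellTiter Glo.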
Assay [14] can be described thus: HepG2 cells viability qHTS for Zika virus inhibitors (AID 1347168). In a few lines:
as §1

Assay [15] concerns Zika virus NS2B-NS3 protease (linked construct). Briefly: 384 well plate NINDS Rhodamine confirmatory qHTS for Zika virus inhibitors (AID 1347164). Also: top concentration of the series differs between compounds; nearly all actives have a fitted effect of over 65% in size. In outline: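 Cleavage of Ac-LKRR-Rhodamine 110 (10 microM final) by linked protease (final 5, 30 or 60 nM) was followed as fluorescence at 485/538 nm after 25 min, room temperature, dark. Compounds preincubated ~15 min.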

Each structure is given as a SMILES string. “And” between values parts separate entries of the source, which are not always exact repeats. Identical values can stand only once. Inconclusive results are not listed. A call without a number means that no potency is given here. The source made the active and inactive calls. Calls follow the shape of the dose curve; as a rule, active = well fitted curve in the direction sought with a large enough effect; inconclusive = small, poorly fitted or top-dose-only effect, or another doubt; inactive = no such curve, though single readings can be large; an effect the other way counts as inactive or inconclusive.

Chain of N-terminal Xaa-Pro-Lys N-methyltransferase 1 (Homo sapiens) (Q9BV86 whole entry, looked up): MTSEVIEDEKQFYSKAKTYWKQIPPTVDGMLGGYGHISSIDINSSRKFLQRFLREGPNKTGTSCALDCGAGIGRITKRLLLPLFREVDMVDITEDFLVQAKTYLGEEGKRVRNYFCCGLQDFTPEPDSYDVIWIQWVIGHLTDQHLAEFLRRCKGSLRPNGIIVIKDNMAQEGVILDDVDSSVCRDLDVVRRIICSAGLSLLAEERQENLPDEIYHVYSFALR
Chain of Lysine-specific demethylase 5B (Homo sapiens) (Q9UGL1 whole entry, looked up): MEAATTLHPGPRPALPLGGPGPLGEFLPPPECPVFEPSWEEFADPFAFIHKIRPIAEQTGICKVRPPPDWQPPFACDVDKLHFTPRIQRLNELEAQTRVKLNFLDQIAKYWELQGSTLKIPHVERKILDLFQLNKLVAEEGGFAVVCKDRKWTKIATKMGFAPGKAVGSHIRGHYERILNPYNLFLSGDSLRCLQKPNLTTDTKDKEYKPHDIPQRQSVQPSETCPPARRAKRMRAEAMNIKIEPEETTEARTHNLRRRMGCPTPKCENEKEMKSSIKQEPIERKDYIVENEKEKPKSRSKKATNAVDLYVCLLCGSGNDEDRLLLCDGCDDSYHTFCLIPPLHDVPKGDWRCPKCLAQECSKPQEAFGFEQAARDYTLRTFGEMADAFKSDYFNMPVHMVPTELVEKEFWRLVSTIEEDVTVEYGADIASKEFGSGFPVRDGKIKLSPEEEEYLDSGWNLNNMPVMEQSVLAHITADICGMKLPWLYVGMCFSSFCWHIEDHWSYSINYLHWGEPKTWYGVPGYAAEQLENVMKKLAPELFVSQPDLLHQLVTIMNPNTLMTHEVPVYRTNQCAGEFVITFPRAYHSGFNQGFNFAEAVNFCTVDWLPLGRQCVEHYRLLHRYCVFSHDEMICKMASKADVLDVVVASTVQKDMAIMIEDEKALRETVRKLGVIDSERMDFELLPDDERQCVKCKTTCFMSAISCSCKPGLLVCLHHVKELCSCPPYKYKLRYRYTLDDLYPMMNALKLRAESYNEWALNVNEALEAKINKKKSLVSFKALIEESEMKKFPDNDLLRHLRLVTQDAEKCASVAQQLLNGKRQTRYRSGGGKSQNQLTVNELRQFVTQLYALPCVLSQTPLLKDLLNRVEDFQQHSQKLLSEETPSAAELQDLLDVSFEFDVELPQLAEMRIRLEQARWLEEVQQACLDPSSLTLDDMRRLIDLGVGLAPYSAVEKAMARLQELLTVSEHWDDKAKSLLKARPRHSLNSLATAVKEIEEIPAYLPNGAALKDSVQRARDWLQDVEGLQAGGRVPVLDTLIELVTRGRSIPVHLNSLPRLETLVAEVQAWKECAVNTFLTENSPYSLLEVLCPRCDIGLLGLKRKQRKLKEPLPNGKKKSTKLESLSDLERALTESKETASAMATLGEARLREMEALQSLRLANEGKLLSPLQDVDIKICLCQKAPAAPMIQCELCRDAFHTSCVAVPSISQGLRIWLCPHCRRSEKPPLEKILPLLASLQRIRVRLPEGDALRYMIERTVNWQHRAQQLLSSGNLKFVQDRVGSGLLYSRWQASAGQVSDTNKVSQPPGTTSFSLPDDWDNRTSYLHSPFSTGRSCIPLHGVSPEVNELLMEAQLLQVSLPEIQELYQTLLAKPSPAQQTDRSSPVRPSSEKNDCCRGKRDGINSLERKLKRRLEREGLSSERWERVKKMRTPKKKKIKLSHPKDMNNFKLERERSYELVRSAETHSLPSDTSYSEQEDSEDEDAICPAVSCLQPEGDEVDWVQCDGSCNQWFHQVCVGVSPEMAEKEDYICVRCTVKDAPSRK

As for `O=C(Nc1cccc(C(=O)Nc2ccc(S(=O)(=O)O)c3cc(S(=O)(=O)O)cc(S(=O)(=O)O)c23)c1)Nc1cccc(C(=O)Nc2ccc(S(=O)(=O)O)c3cc(S(=O)(=O)O)cc(S(=O)(=O)O)c23)c1`, the Potency result in [1], in [2] and in assay [8] was “inactive” each time. The Potency was 2.82 µM (active) and 1.41 µM (active) in assay [3]; 2 µM (active) and 1.26 µM (active) in assay [5]; 22.4 µM (active) in assay [6]. Moreover, the molecule was called inactive in [4] and in [7].
As to `CNc1ncnc2c1ncn2[C@@H]1O[C@H](CO)[C@@H](O)[C@H]1O`, the Potency result in assay [9] and in assay [2] was “inactive” in each case. Besides, the molecule was called inactive in assay [7].
For the molecule `Nc1nc(Nc2ccccc2)nc2c1ncn2[C@@H]1O[C@H](CO)[C@@H](O)[C@H]1O`, the Potency entry in assay [9] was “inactive”. In addition, in assay [7], the call was inactive.
Regarding `O=c1[nH]c2cc(C(F)(F)F)ccc2n1-c1cc(C(F)(F)F)ccc1O`, the Potency result in assay [1] and in [2] was “inactive” in each case. Moreover, the outcome in [7] was inactive.
Turning to `COc1ccccc1CN[C@@H]1CCCN[C@@H]1c1ccccc1`, the Potency result in [9] was “inactive”.
Take `Cc1cc2c(cc1Cl)N(C(=O)Nc1ccc(Oc3cccnc3C)nc1)CC2`: the Potency in assay [1] is 8.91 µM (active). Moreover, the call in [7] was inactive.
For `COc1ccc(NC(=O)/C=C/c2ccc(Cl)cc2)cc1`, the Potency entry in [1] was “inactive”. Moreover, in assay [7], the result was inactive.
For `OC[C@H]1O[C@@H](n2cnc3c(NC4CCCC4)ncnc32)[C@H](O)[C@@H]1O`, the Potency result in [9] and in assay [2] was “inactive” each time. The molecule was classed as inactive in [7].
Consider `Nc1nc(SCc2ccc([N+](=O)[O-])cc2)c2ncn([C@@H]3O[C@H](CO)[C@@H](O)[C@H]3O)c2n1`, for which the Potency entry in assay [9] and in assay [2] was “inactive” each time. Besides, the molecule was classed as inactive in assay [7].
`O=c1[nH]c2cc([N+](=O)[O-])c([N+](=O)[O-])cc2[nH]c1=O`: the Potency result in [9] and in [2] was “inactive” each time. In addition, the molecule was classed as inactive in [7].
Consider `CCCCN(CC)c1nc(C)nc2c1c(C)cn2-c1c(C)cc(C)cc1C`, for which, in assay [9], the Potency was 26.7 µM (active). Moreover, the call in assay [10], in assay [13] and in assay [14] was inactive. Also, the Potency result in [11] and in assay [12] was “inactive” throughout.
Consider `CNC(=O)[C@H]1O[C@@H](n2cnc3c(NCc4cccc(I)c4)ncnc32)[C@H](O)[C@@H]1O`, for which the Potency entry in [9] and in assay [2] was “inactive” throughout. Besides, in assay [7], the result was inactive.
Consider `OCC1O[C@H]([S-])[C@H](O)[C@@H](O)[C@@H]1O.[Au+]` (stereo partly specified), for which the Potency result in assay [9] was “inactive”.
Regarding `C[N+](C)(C)CCOP(=O)(O)OP(=O)([O-])OC[C@H]1O[C@@H](n2ccc(N)nc2=O)[C@H](O)[C@@H]1O`, in assay [9], the Potency result is “inactive”. The result in assay [7] was inactive.
For `CSc1nc(N)c2ncn([C@@H]3O[C@H](COP(=O)(O)OP(=O)(O)OP(=O)(O)O)[C@@H](O)[C@H]3O)c2n1`, the Potency result in assay [9] and in [2] was “inactive” throughout. For the same molecule, the result in assay [7] was inactive.
For `Nc1ncnc2c1ncn2[C@@H]1O[C@H](COP(=O)(O)CP(=O)(O)OP(=O)(O)O)[C@@H](O)[C@H]1O`, the Potency entry in [9] and in assay [2] was “inactive” in each case. Further, the result in assay [7] was inactive.
In the case of `COc1ccc(Br)cc1S(=O)(=O)NC(=O)/C=C/c1ccccc1Cc1ccc2ccccc2c1`, the Potency in assay [9] was 5.32 µM (active); in assay [5], 1.96 µM (active); in assay [6] it was 0.251 µM (active). Further, the Potency entry in assay [15] is “inactive”. The molecule was classed as inactive in assay [13] and in assay [14].
For `O=[N+]([O-])c1ccc(CNc2nc(NCc3cccc(C(F)(F)F)c3)nc3nc[nH]c23)cc1`, the Potency result in [9], in assay [11] and in assay [12] was “inactive” each time.
For the molecule `Cc1cc(NC(=O)Nc2ccc3c(ccn3C)c2)sn1`, the Potency entry in [9] and in assay [2] was “inactive” throughout. Further, the molecule was classed as inactive in assay [7].
In the case of `CNC(=O)[C@H]1O[C@@H](n2cnc3c(NCc4ccc(N)cc4)ncnc32)[C@H](O)[C@@H]1O`, the Potency entry in assay [9] and in assay [2] was “inactive” throughout. The call in assay [7] was inactive.
As for `Clc1ccc(N2CCN(Cc3c[nH]c4ncccc34)CC2)cc1`, the Potency result in assay [9] and in assay [2] was “inactive” each time. Moreover, the call in assay [7] was inactive.
Take `Nc1ccn([C@@H]2O[C@H](CO)[C@@H](O)[C@@H]2O)c(=O)n1`: the Potency entry in assay [9] was “inactive”.
Regarding `Fc1ccc2[nH]c(CN3CCN(c4ccccn4)CC3)cc2c1`, the Potency result in assay [9], in assay [11] and in assay [12] was “inactive” each time.
As for `CC(C)NCC(O)COc1cccc2ccccc12` (stereo unspecified), the Potency entry in assay [1] and in assay [2] was “inactive” throughout. Further, the molecule was called inactive in assay [7].
As for `CCC1C(=O)OCC1Cc1cncn1C` (stereo unspecified), the Potency result in assay [9] and in assay [2] was “inactive” throughout. The result in assay [7] was inactive.
With `Fc1ccc(C(OCCCc2cnc[nH]2)c2ccc(F)cc2)cc1`, the Potency result in [9] is “inactive”.
As for `Nc1ncnc2c1ncn2[C@@H]1O[C@H](COP(=O)(O)OP(=O)(O)OP(=O)(O)OP(=O)(O)OC[C@@H]2O[C@H](n3cnc4c(N)ncnc43)[C@@H](O)[C@H]2O)[C@@H](O)[C@H]1O`, the Potency result in [9] and in assay [2] was “inactive” in each case. Further, in assay [7], the outcome was inactive.
Regarding `O=C(c1ccc(OCCCc2cnc[nH]2)cc1)C1CC1`, the Potency entry in [9] is “inactive”. Besides, in [7], the outcome was inactive.
As to `C[N+]1(C)CCC(OC(=O)C(c2ccccc2)c2ccccc2)CC1`, the Potency entry in [9] and in assay [2] was “inactive” throughout. The outcome in assay [7] was inactive.
As for `CC(C)(C=O)Cc1cc(C(C)(C)C)c(O)c(C(C)(C)C)c1`, the Potency result in [1] and in [2] was “inactive” each time. Besides, the call in assay [7] was inactive.
In the case of `Nc1nc(Cl)nc2c1ncn2[C@@H]1O[C@H](CO)[C@@H](O)[C@H]1O`, the Potency result in assay [9] and in assay [2] was “inactive” in each case. Also, in assay [7], the molecule was classed as inactive.
